Source: PubChem
Only some compounds are listed: those with a hit (about 12% of all), similar ones and a draw of the others.
L3MBTL1 block = L3MBTL1 (human) inhibition; Q9Y468; AlphaScreen L3MBTL1–H3K9me1 peptide binding; Potency, µM (titrated, usually from 57.1 µM), without a hit: at the highest dose activity, negative = inhibition, most hits filed as inhibitors; hit rate 0.66% among 230,000; AID 485360; further: on the % scale 0 is the no-effect control and ±100 the full control effect; nearly all actives have a fitted effect of over 60% in size
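First, the protein-peptide complex forms for 30 min at room temperature (L3MBTL1 50 nM, biotinylated H3K9me1 peptide 75 nM). Next, compounds are pin-transferred and incubated 30 min. Finally, AlphaScreen beads are added and read after 30 min.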
HP1b binding inh = inhibitors of HP1-beta chromodomain binding to methylated histone tails; AID 540317; hit rate 0.56% among 390,000; AlphaScreen HP1-beta / biotin-H3K9me3 peptide binding; Potency, µM (doses to about 114 µM), without a hit: top-dose activity change, negative = inhibition, hits mostly inhibitors; further: nearly all actives have a fitted effect of over 70% in size
Target sequence (P83916 whole entry, looked up): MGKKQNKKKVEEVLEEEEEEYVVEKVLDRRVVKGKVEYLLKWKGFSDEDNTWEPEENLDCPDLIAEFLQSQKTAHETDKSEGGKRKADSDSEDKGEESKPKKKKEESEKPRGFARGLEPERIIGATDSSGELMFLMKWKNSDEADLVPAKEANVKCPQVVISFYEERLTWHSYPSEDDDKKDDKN
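HP1-beta protein (50 nM final) preincubated 30 min at room temperature with biotinylated H3(1-18)K9me3 peptide (50 nM) in PBS pH 7.4, 0.01% Tween-20, then compound added for 30 min. AlphaScreen streptavidin donor/nickel chelate acceptor beads (10 ug/mL final), 30 min dark, luminescence read.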
Sfp inh = inhibitors of Bacillus subtilis Sfp phosphopantetheinyl transferase. Biochemical Sfp PPTase activity, qHTS. hit rate 3.5% among 310,000. Q9F4F7. Potency, µM, for inactives: largest response in the series, negative = inhibition, hits mostly inhibitors;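 further: the enzyme is Sfp with the accession as filed and its product quenches rhodamine fluorescence; 0% = enzyme reaction without inhibitor and -100% = no enzyme wells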
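After 15 min at room temperature with compound, 15 nM Sfp received 5 uM rhodamine-CoA plus 12.5 uM BHQ-2-ybbR (50 mM Hepes pH 7.6, 10 mM MgCl2). Rate came from the fluorescence difference over 30 min, ex 525/em 598 nm.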
JMJD2A Tudor inh = inhibitors of human JMJD2A Tudor domain | AID 504339 | AlphaScreen JMJD2A-Tudor / H3K4me3 peptide binding | O75164 | Potency, µM (titrated, usually from 114 µM), without a hit: at the top dose activity change, negative = inhibition, actives largely listed as inhibitors | hit rate 4.4% among 390,000; further: on the % scale 0 is the no-effect control and ±100 the full control effect; nearly all actives have a fitted effect of over 50% in size
BAZ2B block = inhibitors of human BAZ2B bromodomain; AlphaScreen BAZ2B-H3K14Ac peptide displacement; Potency, µM (doses to about 114 µM), for inactives: top-dose activity change, negative = inhibition, hits mostly inhibitors; Q9UIF8; hit rate 4.4% among 360,000; further: on the % scale 0 is the no-effect control and ±100 the full control effect; nearly all actives have a fitted effect of over 60% in size
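Complex of BAZ2B and biotin-H3K14Ac (50 nM apiece) forms over 30 min at RT, then faces library compounds up to 110 uM for another 30 min; AlphaScreen beads added, 20 min dark incubation, luminescence read.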
G9a inh = inhibitors of human histone lysine methyltransferase G9a; Q96KQ7; G9a H3K9 monomethylation, AlphaScreen, 2 h; Potency, µM (top dose mostly 102 µM), inactives show at the highest dose activity, negative = inhibition, most hits filed as inhibitors; hit rate 8.8% among 350,000; further: on the % scale 0 is the no-effect control and ±100 the full control effect; nearly all actives have a fitted effect of over 75% in size
Target sequence (Q96KQ7 913-1193 limits assumed): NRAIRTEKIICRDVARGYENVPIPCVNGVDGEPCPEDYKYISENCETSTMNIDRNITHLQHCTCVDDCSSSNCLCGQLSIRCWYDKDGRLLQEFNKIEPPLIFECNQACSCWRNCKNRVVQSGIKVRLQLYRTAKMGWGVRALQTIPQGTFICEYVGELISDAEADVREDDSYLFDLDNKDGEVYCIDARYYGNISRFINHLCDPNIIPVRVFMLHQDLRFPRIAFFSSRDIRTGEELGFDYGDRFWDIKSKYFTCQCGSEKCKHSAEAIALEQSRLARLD
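Compounds were preincubated with 20 nM G9a for 15 min, after which biotinylated H3K9 peptide (500 nM) and SAM (20 uM) started a 2 h room-temperature reaction. Monomethylated product was quantified by antibody-based AlphaScreen chemiluminescence.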
The depositor's hits bear a star; ? = inconclusive; nt = not tested or not shown; ! = not active in a repeat; [ ] = remark or other dose. The call rests on the fitted dose curve; in most records, active means well fitted curve in the direction sought with a large enough effect; inconclusive means small, poorly fitted or top-dose-only effect, or another doubt; inactive means no such curve, though single readings can be large; an effect the other way counts as inactive or inconclusive. Potency means the concentration at half of the fitted maximal effect.

SMILES	L3MBTL1 block	HP1b binding inh	Sfp inh	JMJD2A Tudor inh	BAZ2B block	G9a inh
CCCCNC(=O)CCn1c(=O)c2cccn2c2cccnc21	nt	35.8%	nt	4.8%	-33.6%	40.4%[59 µM]
Oc1[nH]c2ccccc2c1C=Nc1ccc2c(c1)OCCO2	-7.0%	-6.9%	-14.5%	?	35.5µM*	-4.8%
O=C(C1CCCN(Cc2cccnc2)C1)N1CCCCC1 (stereo unspecified)	-4.3%	?	50.1µM*	?	22.4µM*	3.98µM*
Cc1ccc(N2CCN(C3=NC(=O)/C(=C\c4cn[nH]c4-c4ccccc4)S3)CC2)cc1	5.6%	-3.8%	-4.4%	50.1µM*	-3.5%	-4.8%[59 µM]
O=C1Oc2ccccc2C(=O)C1C(CC(O)c1ccc(-c2ccc(Br)cc2)cc1)c1ccccc1 (stereo unspecified)	nt	nt	18.4%	nt	nt	?
O=C(O)c1cccc(-c2ccc(/C=N/Nc3ccc([N+](=O)[O-])cc3)o2)c1	nt	-21.0%	0.4%	-27.5%	44.7µM*	nt
O=C(O)c1ccc2c(=O)n3cc(C(=O)c4ccccc4O)cc(Cl)c3nc2c1	nt	15.6%	14.5%	-31.7%	?	?
O=C(Oc1cc(Cl)ccc1Cl)c1ccc(N2CCOCC2)c([N+](=O)[O-])c1	-20.8%	?	-3.2%	35.5µM*	?	?
Cc1cc(NC(=S)N(CCN2CCCCC2)Cc2ccco2)ccc1Cl	-8.9%	4.4%	-70.1%	-22.1%	?	39.8µM*
N[C@@H](COP(=O)(O)O)C(=O)O	nt	nt	39.8µM*!	nt	nt	-22.2%[59 µM]
CC1CN(C2CCN(C(=O)c3cccc(Cl)c3)CC2)CC(C)O1 (stereo unspecified)	-6.3%	?	-22.0%	8.91µM*	-32.0%	91.1%[59 µM]
O=C1c2sc3nc4n(c(=O)c3c2CCC1Br)CCCCC4 (stereo unspecified)	-8.2%	?	20µM*	7.94µM*	50.1µM*	4.1%[0.501 µM]
CCCCOc1ccc(CN2CCCCC2)cc1	-1.3%	30.4%	-13.8%	-5.5%	-4.4%	-32.6%[59 µM]
CN1CCc2nc3sc(C(=O)Nc4cccc(C#N)c4)c(N)c3cc2C1	nt	-17.6%	nt	?	?	15.8µM*
CC(C)(C)NC(=S)Nc1cccc(C(F)(F)F)c1	5.4%	13.2%	-2.8%	-16.6%	8.4%	46.1%
COC(=O)CNC(=O)C1(CC(C)C)C=CCN1C(=O)c1ccccc1 (stereo unspecified)	nt	nt	26.2%	nt	nt	nt
COC(=O)[C@@]1(Cc2ccccc2)C=C[C@@H](C)N1C(=O)c1ccccc1	nt	nt	5.0%	nt	nt	nt
O=C1OC(c2ccccc2)=C/C1=C/c1cccs1	-23.6%	-7.8%	50.1µM*	?	10µM*	12.6µM*
CC(C)(C)C(=O)N1CCN(c2ccc(Cl)cc2[N+](=O)[O-])CC1	-18.4%	-21.0%	-1.6%	-30.0%	?	2.1%[59 µM]
O=[N+]([O-])c1cc([N+](=O)[O-])c(Oc2cccnc2Br)cc1NN1CCCCC1	-13.7%	?	2.2%	?	?	39.8µM*
C=CCN(CC=C)CCOc1cccc2ccccc12	3.4%	?	-16.4%	20µM*	50.1µM*	11.2µM*
Cc1nc(SCC(=O)OC(C)(C)C)c2c3c(sc2n1)CCCC3	nt	41.5%	nt	11.8%	2.6%	-0.5%[59 µM]
O=C(CCN1C(=O)/C(=C/c2cccc(Br)c2)SC1=S)NNC(=O)c1cccnc1	1.0%	11.2%	1.4%	-8.9%	2.9%	-19.8%
Cc1cc(C)nc(SCc2nnc(SCC(N)=O)n2Cc2ccco2)n1	-5.2%	18.4%	0.9%	?	-5.6%	-14.1%
O=[N+]([O-])c1ccccc1S(=O)(=O)N1CCSCC1	2.9%	23.2%	nt	1.4%	9.4%	3.5%[12.7 µM]
SMILES	L3MBTL1 block	HP1b binding inh	Sfp inh	JMJD2A Tudor inh	BAZ2B block	G9a inh
O=C(CCN1CCN(Cc2ccccc2)CC1)NNC(=O)Nc1cccc([N+](=O)[O-])c1	nt	17.6%	-3.8%	-3.5%	-7.8%	nt
COc1ccccc1-c1nc(S(=O)(=O)c2ccc(Cl)cc2)c(N(C)C)o1	nt	?	?	?	?	2.82µM*
Cn1c(CNC(=O)c2ccc3c(c2)OCO3)nnc1SCC(=O)Nc1ccc(F)cc1	nt	-0.9%	18.3%	-0.4%	-14.5%	-6.1%
CSc1cccc(CN2CCCC(C(=O)Nc3cccc(-n4cccn4)c3)C2)c1 (stereo unspecified)	nt	-20.2%	8.4%	?	-8.0%	nt
Clc1ccc(CSc2ccc(-c3ccco3)nn2)cc1	nt	22.7%	56.2µM*	4.3%	4.9%	-45.8%
O=C(Cn1c(=O)c2cccn2c2ccc(F)cc21)N1CCN(c2ccccc2)CC1	nt	15.0%	nt	-18.1%	-16.3%	-22.8%[59 µM]
CCNc1ncc2nc(-c3cccc(C#N)c3)c(=O)n(Cc3cccc(OC)c3)c2n1	nt	nt	26.5%	nt	nt	10.0%[0.501 µM]
O=C(O)C1C2CCC(C2)C1C(=O)N1CCCC1 (stereo unspecified)	nt	44.4%	44.7µM*	-3.5%	-13.9%	-12.0%
CCC(C)/C(C)=N/NC(=O)c1ccc(COc2ccc(Cl)c(C)c2)cc1 (stereo unspecified)	0.2%	33.7%	17.1%	-11.6%	8.7%	20.9%[59 µM]
N#Cc1ccc(N2CCN(S(=O)(=O)c3ccc4c(c3)CC(=O)N4)CC2)cc1	nt	nt	nt	-20.6%	nt	nt
O=C(COC(=O)CCC(=O)c1ccc(Cl)cc1)NCc1ccco1	-90.0%	-13.8%	14.1µM*	?	nt	50.1µM*
COc1cccc(-c2nc(NCc3ccccc3)c3ccccc3n2)c1O	nt	18.6%	-16.7%	-24.3%	-17.8%	-33.2%
COc1ccc(Cl)cc1C(=O)NCC(c1ccc(N(C)C)cc1)N1CCOCC1 (stereo unspecified)	nt	-13.7%	nt	-20.9%	-21.4%	?
COc1ccc(-c2cc3ccccc3n2CC(O)Cn2nc(C)cc2C)cc1 (stereo unspecified)	-10.9%	10.6%	-6.2%	-31.4%	-10.6%	-11.7%[12.7 µM]
O=C(CCSCc1ccccc1F)N1CCN(c2ccc(F)cc2)CC1	nt	13.1%	nt	-22.3%	-16.5%	2.6%[59 µM]
COCc1c(Br)c(C)nc2sc3c(=O)[nH]nnc3c12	nt	28.8%	-27.6%	-13.6%	56.2µM*	35.5µM*
CC(C)(C)OC(=O)CN1C(=O)S/C(=C\c2ccc(-c3cccc(C(=O)O)c3)o2)C1=O	?	nt	6.7%	nt	?	56.2µM*
O=C(NCc1ccccc1Cl)C1CCCN(C(=O)c2cnn(-c3ccccc3)c2-n2cccc2)C1 (stereo unspecified)	nt	-5.4%	nt	-29.2%	-14.2%	4.5%[59 µM]
Cc1cc2c(s1)c1cnn(Cc3c(F)cc(F)cc3F)c(=O)c1n2C	nt	nt	nt	-19.2%	nt	nt
Cc1ccc(NC2CCCN(C(=O)c3ccccc3-c3ncc[nH]3)C2)cc1C (stereo unspecified)	nt	21.2%	4.3%	-19.6%	?	?
